The values that follow come from PubChem BioAssay (Tox21).

Inconclusive results are not listed. Active and inactive are the calls of the source. Calls come from the whole dose curve; as a rule, active = well fitted inhibition curve with a large enough effect in the repeat runs; inconclusive = weak or mixed curves; inactive = no such curve, though single readings can be large or run the other way.
% is set by controls: 0 for no effect and ±100 for the full control effect; potency is the fitted concentration of half-maximal effect.

In the assay the target is Androgen receptor (Homo sapiens) (UniProt P10275). The assay is described as follows: qHTS assay to identify small molecule antagonists of the androgen receptor (AR) signaling pathway using the MDA cell line in the presence of 0.5 nM R1881 (AID 1259243). Note: nearly all actives have a fitted effect of over 50% in size. Particulars: MDA-kb2 MMTV-luciferase, R1881 0.5 nM, 16 h; series mostly up to 42.5 µM; activity, negative = inhibition: at the top concentration. The text has this: U.S. Tox21 Program National Center for Advancing Translational Sciences [NCATS] NIH Chemical Genomics Center [NCGC] U.S. Environmental Protection Agency [EPA] National Institutes of Environmental Health Sciences [NIEHS] National Toxicology Program [NTP] U.S. Food and Drug Administration [FDA] Tox21 Assay Overview: Androgen receptor (AR) is an important member of the nuclear receptor family. Its signaling plays a critical role in AR-dependent prostate cancer and other androgen related diseases. Considerable attention has been given in the past decades to develop methods to study and screen for the environmental chemicals that have the potential to interfere with metabolic homeostasis, reproduction, developmental and behavioral functions. Therefore AR binding assay for screening androgen antagonists can be used to identify potential endocrine disruptors. MDA-kb2 cells (from ATCC, deposited by Wilson et al.) were used to screen for AR inhibitors against Tox21 compound libraries. These cells are human breast carcinoma cells that were stably transfected with a luciferase reporter gene under control of the MMTV promoter that contains response elements for both androgen receptor (AR) and glucocorticoid receptor (GR). The current screening for identification of AR inhibitors against Tox21 libraries used lower concentration (0.5 nM) of R1881 as a stimulator.
Chain of Androgen receptor (Homo sapiens) (P10275 whole entry, looked up): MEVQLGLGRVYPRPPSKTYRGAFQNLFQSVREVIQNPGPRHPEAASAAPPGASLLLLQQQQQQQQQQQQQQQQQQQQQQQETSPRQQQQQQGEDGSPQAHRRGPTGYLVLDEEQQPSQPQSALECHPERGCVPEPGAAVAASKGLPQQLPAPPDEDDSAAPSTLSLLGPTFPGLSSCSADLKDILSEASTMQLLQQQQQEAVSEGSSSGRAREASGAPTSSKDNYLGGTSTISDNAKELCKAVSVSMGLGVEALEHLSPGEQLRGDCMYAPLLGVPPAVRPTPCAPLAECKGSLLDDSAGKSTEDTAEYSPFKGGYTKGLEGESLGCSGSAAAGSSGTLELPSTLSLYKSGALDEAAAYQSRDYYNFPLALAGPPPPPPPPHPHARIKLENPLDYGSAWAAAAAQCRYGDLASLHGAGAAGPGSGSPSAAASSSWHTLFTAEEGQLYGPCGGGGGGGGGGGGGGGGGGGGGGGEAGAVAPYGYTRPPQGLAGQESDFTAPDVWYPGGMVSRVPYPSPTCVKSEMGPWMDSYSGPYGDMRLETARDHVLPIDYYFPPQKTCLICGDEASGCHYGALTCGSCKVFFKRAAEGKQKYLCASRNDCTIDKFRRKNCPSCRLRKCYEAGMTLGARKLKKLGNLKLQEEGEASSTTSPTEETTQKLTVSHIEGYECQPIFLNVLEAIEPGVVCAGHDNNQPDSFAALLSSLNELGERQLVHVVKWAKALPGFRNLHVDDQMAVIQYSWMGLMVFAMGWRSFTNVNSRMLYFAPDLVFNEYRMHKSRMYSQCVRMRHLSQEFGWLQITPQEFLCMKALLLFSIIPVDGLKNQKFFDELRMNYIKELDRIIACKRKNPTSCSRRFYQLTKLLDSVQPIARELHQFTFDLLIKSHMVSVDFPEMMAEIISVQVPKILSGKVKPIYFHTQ
Tox21 Assay Protocol Summary: MDA-kb2 cells (cells cultured without CO2) were dispensed at 3,000 cells/well in 4 uL of culture medium into white wall/solid-bottom 1536-well plates (Corning Life Sciences, Corning, NY) using a Multidrop Combi (ThermoFisher Scientific, Waltham, MA) dispenser. After the assay plates were incubated at a 37C and 0% CO2 for 5 hr, 23 nL of compounds dissolved in DMSO, positive controls or DMSO only was transferred to the assay plate by a Pintool station (Kalypsys, San Diego, CA). The transfer of compounds was followed by the addition of 1 uL of 0.5 nM (final concentration) agonist (R1881)/culture medium using a Flying Reagent Dispenser (FRD, Aurora Discovery, San Diego, CA). The plates were incubated at 37C and 0% CO2 for 16 hr. For luciferase reporter gene assay, 4 uL of ONE-Glo reagent (Promega Corporation, Madison, WI) was added to each well using the FRD and after 30 min incubation at room temperature luminescence intensity was measured using ViewLux plate reader (PerkinElmer, Shelton, CT).
A general note: In qHTS, concentration-response curves come from the screen itself.
On to `C[Si]1(C)O[Si](C)(C)O[Si](C)(C)O1`, for which the “activity, negative = inhibition” value is 0.062% [at 92.4 µM] (inactive). On the same count and under the same terms, under `COc1cc2c(cc1OC)-c1cc(=Nc3c(C)cc(C)cc3C)n(C)c(=O)n1CC2` stands -24.5% (inactive).

Take `COC(=O)c1cc(Cl)ccc1NS(=O)(=O)C(F)(F)F`: the “activity, negative = inhibition” value was 0.895% (inactive).

With `CCCC(=O)O[C@]1(C(=O)COC(=O)CC)CC[C@H]2[C@@H]3CCC4=CC(=O)CC[C@]4(C)[C@H]3[C@@H](O)C[C@@]21C`, the “activity, negative = inhibition” value is 414% [at 19 µM] (inactive). As to `NCC1CCCC(CN)C1` (stereo not given), the “activity, negative = inhibition” value is -7.95% [at 92.4 µM] (inactive).

On to `CC(=O)Nc1ccc(N)cc1`, for which the “activity, negative = inhibition” value is -0.572% [at 92.4 µM] (inactive).

With `CCN(CC)CCNC(=O)c1ccc(NC(C)=O)cc1`, the “activity, negative = inhibition” value is 14.9% (inactive). Regarding `CCCCCCCCCCCCCCC[C@H](O)[C@@H](N)CO`, the “activity, negative = inhibition” value is -4.17% (inactive). Consider `CC(C)=CC=O`, for which the “activity, negative = inhibition” value is -0.547% [at 92.4 µM] (inactive).

As for `COc1cc2ncnc(Nc3ccc(F)c(Cl)c3)c2cc1OCCCN1CCOCC1`, the Potency was 26.6 µM (active).

As to `CC1=NN(c2ccc(C(=O)O)cc2)C(=O)C1`, the “activity, negative = inhibition” value was 1.85% [at 92.4 µM] (inactive).

On to `CCCOC(=O)c1ccc(N)cc1`, for which the “activity, negative = inhibition” value is 6.86% (inactive). Consider `CC(C)CCCC(=O)O`, for which the “activity, negative = inhibition” value was 4.83% [at 92.4 µM] (inactive). Turning to `C=CC(=C)CCCC(C)(C)OC(C)=O`, the “activity, negative = inhibition” value is -0.0806% [at 92.4 µM] (inactive). For `CCCCC1C(=O)N(c2ccccc2)N(c2ccc(O)cc2)C1=O` (stereo not given), the Potency is 26.6 µM (active). Consider `C/C(=N/NC(=O)c1ccncc1)C(=O)O`, for which the “activity, negative = inhibition” value was -7.63% (inactive).

On to `CCOC(=O)C(C)Oc1ccc(Oc2nc3ccc(Cl)cc3o2)cc1` (stereo not given), for which the “activity, negative = inhibition” value is 6.71% [at 92.4 µM] (inactive).

Turning to `c1cnc2c(n1)CCCC2`, the “activity, negative = inhibition” value is 4.74% [at 92.4 µM] (inactive).

Take `O=C(N/N=C/c1ccc([N+](=O)[O-])o1)c1ccc(O)cc1`: the Potency is 3.76 µM (active). With `O=C(O)Cc1ccc(-c2ccccc2)cc1`, the “activity, negative = inhibition” value is 0.127% (inactive).

As to `CC(=O)[C@H]1CC[C@H]2[C@@H]3C[C@H](C)C4=CC(=O)CC[C@]4(C)[C@H]3[C@@H](O)C[C@]12C`, the “activity, negative = inhibition” value is 344% (inactive).

With `CNC(=O)N(c1ccccc1)c1ccccc1`, the “activity, negative = inhibition” value was -0.248% [at 92.4 µM] (inactive). On the same count and under the same terms, under `CCC(C(=O)OCCN(CC)CC)c1ccccc1` (stereo not given) stands 7.12% (inactive). Take `CC(C)(C)CC(C)(C)c1ccc(OCCO)cc1`: the Potency is 6.82 µM (active). For `Cc1ccc(Nc2nccc(N(C)c3ccc4c(C)n(C)nc4c3)n2)cc1S(N)(=O)=O`, the Potency is 11.9 µM (active). With `CCc1cccc(N(C)C(N)=Nc2cccc3ccccc23)c1`, the “activity, negative = inhibition” value was -14.1% (inactive). The same measure, in the same setting: the same measure for `CC(C)(O)c1ccccc1CC[C@@H](SCC1(CC(=O)O)CC1)c1cccc(/C=C/c2ccc3ccc(Cl)cc3n2)c1`: 16.9% (inactive); for `CCCc1c(OCCCOc2ccc(OCC(=O)O)cc2)ccc(C(C)=O)c1O`: -3.34% [at 92.4 µM] (inactive). On to `COCc1c(C(C)C)nc(C(C)C)c(/C=C/[C@@H](O)C[C@@H](O)CC(=O)O)c1-c1ccc(F)cc1`, for which the Potency result is “inactive”. With `CC1(C)C2=CCCC(C)(C)[C@]23CC[C@H]1C3`, the “activity, negative = inhibition” value is 2.1% [at 92.4 µM] (inactive). With `Cc1cc(O)c2c(O)c3c(O)cccc3cc2c1`, the “activity, negative = inhibition” value was -20.8% (inactive). On the same count and under the same terms, under `COc1ccc(CCC(=O)c2c(O)cc(O[C@@H]3O[C@H](CO)[C@@H](O)[C@H](O)[C@H]3O[C@@H]3O[C@@H](C)[C@H](O)[C@@H](O)[C@H]3O)cc2O)cc1O` stands -3.18% [at 92.4 µM] (inactive); under `O=[N+]([O-])c1cccc(S(=O)(=O)NCCNS(=O)(=O)c2cccc([N+](=O)[O-])c2)c1`, -12.2% (inactive); under `CNC(=S)NC`, -23.9% [at 92.4 µM] (inactive).

`CO[C@H]1C=CO[C@@]2(C)Oc3c(C)c(O)c4c(O)c(c5c(c4c3C2=O)=NC2(CCN(CC(C)C)CC2)N=5)NC(=O)/C(C)=C\C=C/[C@H](C)[C@H](O)[C@@H](C)[C@@H](O)[C@@H](C)[C@H](OC(C)=O)[C@@H]1C`: the Potency is 67.1 µM (active). For the compound `CCOC(=O)/C=C/C(=O)O`, the “activity, negative = inhibition” value was -13.3% [at 92.4 µM] (inactive). Same read-out and setting: under `Cn1c(=O)c2c(ncn2CC(=O)O)n(C)c1=O` stands -3.44% (inactive). Still for that read-out and setting: the same measure for `C=CCOC(=O)/C=C\C(=O)OCC=C`: 4.04% [at 92.4 µM] (inactive). Regarding `OCC1CC=CCC1` (stereo not given), the “activity, negative = inhibition” value was 4.37% [at 92.4 µM] (inactive). On to `Oc1ccc(Nc2ccccc2)cc1`, for which the Potency was 30.6 µM (active).
